# Test results reported in paper PMC7862700, “An all-to-all approach to the identification of sequence-specific readers for epigenetic DNA modifications on cytosine”.
# Key:
# Experiment in all cases: DAPPL (digital affinity profiling via proximity ligation, sequencing); 10 mM Tris-HCl pH 7.5, 50 mM NaCl, 1 mM DTT, 4% glycerol, room temperature, 30 min; GST-TFs on glutathione beads, 16-mer random dsDNA library, 0.1% formaldehyde crosslink after washing; high values mean tight binding
# [1] = molecular target: T1, FLI1 (Homo sapiens, UniProt Q01543 1-452); details: protein: recombinant; tags: N-terminal GST; dsDNA, one strand shown
# T1 sequence: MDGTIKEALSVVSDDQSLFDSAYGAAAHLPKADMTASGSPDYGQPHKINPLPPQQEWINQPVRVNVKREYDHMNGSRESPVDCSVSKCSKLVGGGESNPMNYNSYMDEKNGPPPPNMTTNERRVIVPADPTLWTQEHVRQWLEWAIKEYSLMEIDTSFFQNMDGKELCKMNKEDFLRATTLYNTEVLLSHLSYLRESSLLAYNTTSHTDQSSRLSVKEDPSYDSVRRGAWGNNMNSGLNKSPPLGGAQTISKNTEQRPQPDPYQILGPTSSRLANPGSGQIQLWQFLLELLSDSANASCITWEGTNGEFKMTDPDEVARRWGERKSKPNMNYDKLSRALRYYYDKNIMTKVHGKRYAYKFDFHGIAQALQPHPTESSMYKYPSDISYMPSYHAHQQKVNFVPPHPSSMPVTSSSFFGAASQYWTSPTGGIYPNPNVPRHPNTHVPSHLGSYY
# Outline: (§1)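 Pools of DNA-barcoded human transcription factors, expressed in yeast as GST fusions on glutathione beads and combined with a tag-only sample, were incubated with 200 nmole of a 16-mer random double-stranded DNA library. Incubation took 30 min at room temperature in Tris/NaCl/DTT/glycerol buffer and was followed by washing, 0.1% formaldehyde crosslinking, proximity ligation (BsaI/T4 ligase, 1 h, 37 °C), PCR amplification and sequencing on an Illumina NextSeq500. Binding signal is the ratio of a hexamer's read frequency for a factor to its frequency for the tag-only sample.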
# [2] = molecular target: T2, ELK1 (Homo sapiens, UniProt P19419 1-428); details: protein: recombinant; tags: N-terminal GST; dsDNA, one strand shown
# T2 sequence: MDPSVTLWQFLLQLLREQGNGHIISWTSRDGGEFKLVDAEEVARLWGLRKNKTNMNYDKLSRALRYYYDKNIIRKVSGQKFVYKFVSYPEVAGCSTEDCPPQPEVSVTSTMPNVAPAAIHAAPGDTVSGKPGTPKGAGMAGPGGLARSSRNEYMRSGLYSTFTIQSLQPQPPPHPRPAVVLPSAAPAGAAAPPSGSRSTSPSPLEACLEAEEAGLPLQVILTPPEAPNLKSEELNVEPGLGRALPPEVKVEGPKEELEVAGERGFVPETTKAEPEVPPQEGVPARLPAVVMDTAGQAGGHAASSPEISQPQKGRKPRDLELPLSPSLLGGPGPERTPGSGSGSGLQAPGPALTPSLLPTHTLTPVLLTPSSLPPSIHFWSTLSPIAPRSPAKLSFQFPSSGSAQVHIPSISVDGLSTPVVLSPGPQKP
# Outline: as §1
# [3] = molecular target: T3, GABPA (Homo sapiens, UniProt Q06546 1-454); details: protein: recombinant; tags: N-terminal GST; dsDNA, one strand shown
# T3 sequence: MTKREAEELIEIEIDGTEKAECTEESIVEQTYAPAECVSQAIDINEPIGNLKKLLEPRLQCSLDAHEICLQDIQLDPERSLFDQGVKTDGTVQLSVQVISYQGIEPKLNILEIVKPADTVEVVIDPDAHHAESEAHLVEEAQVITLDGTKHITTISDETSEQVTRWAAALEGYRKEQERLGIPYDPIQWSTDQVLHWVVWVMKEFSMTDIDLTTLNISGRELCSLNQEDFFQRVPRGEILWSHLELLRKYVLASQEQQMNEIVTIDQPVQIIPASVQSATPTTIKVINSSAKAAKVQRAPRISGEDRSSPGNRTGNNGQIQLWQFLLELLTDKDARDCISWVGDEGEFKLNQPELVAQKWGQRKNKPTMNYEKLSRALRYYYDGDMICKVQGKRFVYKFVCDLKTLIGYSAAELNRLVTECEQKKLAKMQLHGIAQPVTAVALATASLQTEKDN
# Outline: as §1
# [4] = molecular target: T4, ERG (Homo sapiens, UniProt P11308 1-479); details: protein: recombinant; tags: N-terminal GST; dsDNA, one strand shown
# T4 sequence: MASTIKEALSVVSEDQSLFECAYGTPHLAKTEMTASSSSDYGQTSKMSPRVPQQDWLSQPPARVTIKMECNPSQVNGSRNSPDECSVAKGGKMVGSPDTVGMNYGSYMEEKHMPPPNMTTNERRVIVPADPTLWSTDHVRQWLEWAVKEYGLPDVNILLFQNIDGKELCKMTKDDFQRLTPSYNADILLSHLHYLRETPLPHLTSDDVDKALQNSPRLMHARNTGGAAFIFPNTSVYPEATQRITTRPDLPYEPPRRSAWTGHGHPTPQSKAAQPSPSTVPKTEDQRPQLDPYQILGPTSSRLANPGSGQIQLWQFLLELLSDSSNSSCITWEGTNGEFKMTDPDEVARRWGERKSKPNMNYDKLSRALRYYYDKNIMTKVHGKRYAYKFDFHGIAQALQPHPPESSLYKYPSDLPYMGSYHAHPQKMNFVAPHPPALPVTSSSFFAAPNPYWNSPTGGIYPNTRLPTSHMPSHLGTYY
# Outline: as §1
# [5] = molecular target: ELF1 (Homo sapiens, UniProt P32519 1-619); details: protein: recombinant; tags: N-terminal GST; dsDNA, one strand shown
# Chain of ELF1 (P32519 whole entry): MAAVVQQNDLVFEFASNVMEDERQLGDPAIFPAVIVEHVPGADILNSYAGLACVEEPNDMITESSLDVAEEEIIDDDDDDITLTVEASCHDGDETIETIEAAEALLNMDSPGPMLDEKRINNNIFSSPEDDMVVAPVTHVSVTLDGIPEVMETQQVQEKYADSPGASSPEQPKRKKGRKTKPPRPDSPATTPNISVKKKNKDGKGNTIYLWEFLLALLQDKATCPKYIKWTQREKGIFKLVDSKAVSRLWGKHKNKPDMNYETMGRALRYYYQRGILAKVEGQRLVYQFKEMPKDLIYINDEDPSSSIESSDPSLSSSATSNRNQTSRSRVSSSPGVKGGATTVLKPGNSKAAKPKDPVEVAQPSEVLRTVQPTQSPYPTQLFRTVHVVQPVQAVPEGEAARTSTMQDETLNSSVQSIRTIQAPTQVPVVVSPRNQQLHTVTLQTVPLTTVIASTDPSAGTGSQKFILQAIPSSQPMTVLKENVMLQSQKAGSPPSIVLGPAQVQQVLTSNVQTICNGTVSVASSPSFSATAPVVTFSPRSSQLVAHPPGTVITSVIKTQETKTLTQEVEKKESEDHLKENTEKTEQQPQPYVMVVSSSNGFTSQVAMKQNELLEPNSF
# Outline: as §1
# [6] = molecular target: T5, EHF (Homo sapiens, UniProt Q9NZC4 1-300); details: protein: recombinant; tags: N-terminal GST; dsDNA, one strand shown
# T5 sequence: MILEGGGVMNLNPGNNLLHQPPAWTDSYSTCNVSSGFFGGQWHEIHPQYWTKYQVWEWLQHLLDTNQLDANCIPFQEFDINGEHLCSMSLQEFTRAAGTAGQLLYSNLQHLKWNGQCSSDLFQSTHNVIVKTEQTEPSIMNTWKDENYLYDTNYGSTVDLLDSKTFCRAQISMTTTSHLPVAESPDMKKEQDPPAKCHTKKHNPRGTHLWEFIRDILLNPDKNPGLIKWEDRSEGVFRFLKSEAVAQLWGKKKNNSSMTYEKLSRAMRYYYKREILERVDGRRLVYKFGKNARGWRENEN
# Outline: as §1
# [7] = molecular target: SPI1 (Homo sapiens, UniProt P17947 1-270); details: protein: recombinant; tags: N-terminal GST; dsDNA, one strand shown
# Outline: as §1
# [8] = molecular target: SPIB (Homo sapiens, UniProt Q01892 1-262); details: protein: recombinant; tags: N-terminal GST; dsDNA, one strand shown
# Chain of SPIB (Q01892 whole entry): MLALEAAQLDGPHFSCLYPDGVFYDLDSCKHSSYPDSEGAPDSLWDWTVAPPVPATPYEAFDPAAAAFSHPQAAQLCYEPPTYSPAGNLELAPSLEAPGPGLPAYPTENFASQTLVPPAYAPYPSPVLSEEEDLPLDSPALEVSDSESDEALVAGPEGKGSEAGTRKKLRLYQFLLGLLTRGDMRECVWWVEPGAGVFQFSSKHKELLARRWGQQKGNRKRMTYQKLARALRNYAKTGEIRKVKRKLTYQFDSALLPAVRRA
# Outline: as §1
# [9] = molecular target: T6, ELK3 (Homo sapiens, UniProt P41970 1-407); details: protein: recombinant; tags: N-terminal GST; dsDNA, one strand shown
# T6 sequence: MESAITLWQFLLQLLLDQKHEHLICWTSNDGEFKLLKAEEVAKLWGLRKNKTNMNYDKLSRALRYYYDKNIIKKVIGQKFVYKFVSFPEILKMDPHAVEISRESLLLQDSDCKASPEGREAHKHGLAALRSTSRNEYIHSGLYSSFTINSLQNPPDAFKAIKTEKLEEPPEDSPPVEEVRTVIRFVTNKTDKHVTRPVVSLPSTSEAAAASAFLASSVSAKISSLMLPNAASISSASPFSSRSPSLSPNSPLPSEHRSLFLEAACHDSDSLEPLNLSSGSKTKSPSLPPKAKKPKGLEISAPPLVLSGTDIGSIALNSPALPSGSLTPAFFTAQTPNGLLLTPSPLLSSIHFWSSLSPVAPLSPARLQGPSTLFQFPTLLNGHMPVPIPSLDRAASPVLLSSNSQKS
# Outline: as §1
# [10] = molecular target: T7, FEV (Homo sapiens, UniProt Q99581 1-238); details: protein: recombinant; tags: N-terminal GST; dsDNA, one strand shown
# T7 sequence: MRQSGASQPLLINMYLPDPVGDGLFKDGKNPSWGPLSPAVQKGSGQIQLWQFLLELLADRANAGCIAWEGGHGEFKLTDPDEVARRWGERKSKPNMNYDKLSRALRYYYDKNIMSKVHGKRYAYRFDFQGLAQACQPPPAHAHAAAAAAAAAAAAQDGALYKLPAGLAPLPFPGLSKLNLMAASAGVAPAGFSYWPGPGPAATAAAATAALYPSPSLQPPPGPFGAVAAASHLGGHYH
# Outline: as §1
# [11] = molecular target: ETV5 (Homo sapiens, UniProt P41161 1-510); details: protein: recombinant; tags: N-terminal GST; dsDNA, one strand shown
# Chain of ETV5 (P41161 whole entry): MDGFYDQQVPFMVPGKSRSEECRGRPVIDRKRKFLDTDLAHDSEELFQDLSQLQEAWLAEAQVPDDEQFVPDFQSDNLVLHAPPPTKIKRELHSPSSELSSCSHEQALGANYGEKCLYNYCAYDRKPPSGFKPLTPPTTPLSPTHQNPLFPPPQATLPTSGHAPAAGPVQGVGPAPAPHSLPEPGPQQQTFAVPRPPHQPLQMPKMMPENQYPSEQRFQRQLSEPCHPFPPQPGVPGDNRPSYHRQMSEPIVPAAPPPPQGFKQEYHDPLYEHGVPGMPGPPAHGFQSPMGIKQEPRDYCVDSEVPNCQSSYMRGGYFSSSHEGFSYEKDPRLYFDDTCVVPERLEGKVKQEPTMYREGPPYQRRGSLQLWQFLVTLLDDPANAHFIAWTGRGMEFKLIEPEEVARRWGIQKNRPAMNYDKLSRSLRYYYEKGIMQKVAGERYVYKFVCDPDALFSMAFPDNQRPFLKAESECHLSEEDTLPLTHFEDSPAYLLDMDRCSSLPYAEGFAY
# Outline: as §1
# [12] = molecular target: HSF1 (Homo sapiens, UniProt Q00613 1-529); details: protein: recombinant; tags: N-terminal GST; chain copies: 3; dsDNA, one strand shown
# Chain of HSF1 (Q00613 whole entry): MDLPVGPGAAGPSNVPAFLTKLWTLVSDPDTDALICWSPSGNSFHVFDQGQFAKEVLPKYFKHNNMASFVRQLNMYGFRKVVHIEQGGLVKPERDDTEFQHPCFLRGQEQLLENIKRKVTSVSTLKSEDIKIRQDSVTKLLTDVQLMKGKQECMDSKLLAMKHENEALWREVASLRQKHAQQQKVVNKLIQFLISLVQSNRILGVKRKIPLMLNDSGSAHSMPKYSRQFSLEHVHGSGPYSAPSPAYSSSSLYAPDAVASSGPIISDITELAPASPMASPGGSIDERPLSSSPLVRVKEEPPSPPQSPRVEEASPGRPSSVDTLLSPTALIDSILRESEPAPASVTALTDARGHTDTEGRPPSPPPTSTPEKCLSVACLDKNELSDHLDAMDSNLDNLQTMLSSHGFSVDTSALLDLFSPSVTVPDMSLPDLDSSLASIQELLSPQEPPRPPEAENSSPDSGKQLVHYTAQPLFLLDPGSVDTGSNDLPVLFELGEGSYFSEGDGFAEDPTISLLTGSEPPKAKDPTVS
# Outline: as §1
# [13] = molecular target: T8, SPIC (Homo sapiens, UniProt Q8N5J4 1-248); details: protein: recombinant; tags: N-terminal GST; dsDNA, one strand shown
# T8 sequence: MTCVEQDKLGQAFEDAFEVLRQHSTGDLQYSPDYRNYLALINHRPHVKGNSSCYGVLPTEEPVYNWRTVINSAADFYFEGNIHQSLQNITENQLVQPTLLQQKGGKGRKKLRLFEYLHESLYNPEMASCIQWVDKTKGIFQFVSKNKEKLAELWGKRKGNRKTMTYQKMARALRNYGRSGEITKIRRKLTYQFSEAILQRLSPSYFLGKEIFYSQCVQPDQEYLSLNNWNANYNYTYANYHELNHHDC
# Outline: as §1
# [14] = molecular target: ELF4 (Homo sapiens, UniProt Q99607 1-663); details: protein: recombinant; tags: N-terminal GST; dsDNA, one strand shown
# Chain of ELF4 (Q99607 whole entry): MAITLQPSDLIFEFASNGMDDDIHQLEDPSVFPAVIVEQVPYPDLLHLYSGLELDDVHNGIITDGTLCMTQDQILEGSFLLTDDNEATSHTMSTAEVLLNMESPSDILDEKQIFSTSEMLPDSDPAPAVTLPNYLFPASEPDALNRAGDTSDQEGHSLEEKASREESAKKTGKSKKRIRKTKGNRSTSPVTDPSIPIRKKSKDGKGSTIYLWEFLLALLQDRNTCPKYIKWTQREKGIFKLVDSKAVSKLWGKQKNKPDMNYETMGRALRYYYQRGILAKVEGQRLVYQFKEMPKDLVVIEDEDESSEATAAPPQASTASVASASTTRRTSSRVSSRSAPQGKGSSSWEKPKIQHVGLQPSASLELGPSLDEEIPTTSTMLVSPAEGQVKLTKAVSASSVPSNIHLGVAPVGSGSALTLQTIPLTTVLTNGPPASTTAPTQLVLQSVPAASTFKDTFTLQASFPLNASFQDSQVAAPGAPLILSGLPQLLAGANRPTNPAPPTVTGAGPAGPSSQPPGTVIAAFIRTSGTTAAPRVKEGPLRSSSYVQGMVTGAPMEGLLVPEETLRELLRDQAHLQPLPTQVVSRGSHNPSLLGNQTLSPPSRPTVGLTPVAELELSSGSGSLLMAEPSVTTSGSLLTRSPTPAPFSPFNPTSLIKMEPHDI
# Outline: as §1
# [15] = molecular target: T9, ELK4 (Homo sapiens, UniProt P28324-2 1-405); details: protein: recombinant; tags: N-terminal GST; dsDNA, one strand shown
# T9 sequence: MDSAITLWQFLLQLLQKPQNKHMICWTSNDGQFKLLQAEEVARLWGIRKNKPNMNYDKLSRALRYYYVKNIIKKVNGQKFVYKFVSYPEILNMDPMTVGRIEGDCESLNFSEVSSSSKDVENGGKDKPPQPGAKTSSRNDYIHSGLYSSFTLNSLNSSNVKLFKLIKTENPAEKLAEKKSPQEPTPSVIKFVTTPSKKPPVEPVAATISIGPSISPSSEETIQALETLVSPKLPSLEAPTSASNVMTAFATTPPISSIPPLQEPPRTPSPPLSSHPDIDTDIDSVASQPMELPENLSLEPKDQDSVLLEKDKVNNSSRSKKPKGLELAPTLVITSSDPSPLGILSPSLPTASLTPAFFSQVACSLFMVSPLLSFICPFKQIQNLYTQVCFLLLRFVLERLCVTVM
# Outline: as §1
# [16] = molecular target: T10, ETV2 (Homo sapiens, UniProt O00321 1-342); details: protein: recombinant; tags: N-terminal GST; dsDNA, one strand shown
# T10 sequence: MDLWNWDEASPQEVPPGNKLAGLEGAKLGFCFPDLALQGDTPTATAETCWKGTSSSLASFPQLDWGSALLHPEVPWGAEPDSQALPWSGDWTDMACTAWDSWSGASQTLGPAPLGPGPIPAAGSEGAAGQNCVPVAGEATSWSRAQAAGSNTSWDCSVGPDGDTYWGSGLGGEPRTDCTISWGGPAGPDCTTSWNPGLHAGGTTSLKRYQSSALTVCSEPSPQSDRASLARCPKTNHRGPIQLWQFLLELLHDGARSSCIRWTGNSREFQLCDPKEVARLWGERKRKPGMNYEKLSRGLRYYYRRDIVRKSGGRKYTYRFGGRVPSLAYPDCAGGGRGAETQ
# Outline: as §1
# [17] = molecular target: T11, ELF3 (Homo sapiens, UniProt P78545 1-371); details: protein: recombinant; tags: N-terminal GST; dsDNA, one strand shown
# T11 sequence: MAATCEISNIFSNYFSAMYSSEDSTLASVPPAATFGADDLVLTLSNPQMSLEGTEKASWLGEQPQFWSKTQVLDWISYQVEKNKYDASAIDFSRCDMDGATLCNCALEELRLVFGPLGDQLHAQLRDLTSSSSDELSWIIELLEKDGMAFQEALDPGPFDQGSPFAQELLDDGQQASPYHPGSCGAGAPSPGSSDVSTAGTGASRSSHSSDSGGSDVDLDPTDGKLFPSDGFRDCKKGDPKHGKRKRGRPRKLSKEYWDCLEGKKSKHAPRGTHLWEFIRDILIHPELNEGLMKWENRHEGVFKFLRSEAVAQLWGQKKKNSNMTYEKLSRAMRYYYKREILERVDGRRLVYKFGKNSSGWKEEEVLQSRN
# Outline: as §1
# [18] = molecular target: CRX (Homo sapiens, UniProt O43186 1-299); details: protein: recombinant; tags: N-terminal GST; dsDNA, one strand shown
# Chain of CRX (O43186 whole entry): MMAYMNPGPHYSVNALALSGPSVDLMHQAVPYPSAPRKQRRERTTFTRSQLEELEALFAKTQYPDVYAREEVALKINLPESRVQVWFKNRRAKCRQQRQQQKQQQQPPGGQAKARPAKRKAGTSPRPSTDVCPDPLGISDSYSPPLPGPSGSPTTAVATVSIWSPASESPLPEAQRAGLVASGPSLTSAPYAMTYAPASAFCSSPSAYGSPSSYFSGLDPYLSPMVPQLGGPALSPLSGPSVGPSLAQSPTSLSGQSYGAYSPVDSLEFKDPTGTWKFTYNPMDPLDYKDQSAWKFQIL
# Outline: as §1
# [19] = molecular target: ETV1 (Homo sapiens, UniProt P50549 1-477); details: protein: recombinant; tags: N-terminal GST; dsDNA, one strand shown
# Chain of ETV1 (P50549 whole entry): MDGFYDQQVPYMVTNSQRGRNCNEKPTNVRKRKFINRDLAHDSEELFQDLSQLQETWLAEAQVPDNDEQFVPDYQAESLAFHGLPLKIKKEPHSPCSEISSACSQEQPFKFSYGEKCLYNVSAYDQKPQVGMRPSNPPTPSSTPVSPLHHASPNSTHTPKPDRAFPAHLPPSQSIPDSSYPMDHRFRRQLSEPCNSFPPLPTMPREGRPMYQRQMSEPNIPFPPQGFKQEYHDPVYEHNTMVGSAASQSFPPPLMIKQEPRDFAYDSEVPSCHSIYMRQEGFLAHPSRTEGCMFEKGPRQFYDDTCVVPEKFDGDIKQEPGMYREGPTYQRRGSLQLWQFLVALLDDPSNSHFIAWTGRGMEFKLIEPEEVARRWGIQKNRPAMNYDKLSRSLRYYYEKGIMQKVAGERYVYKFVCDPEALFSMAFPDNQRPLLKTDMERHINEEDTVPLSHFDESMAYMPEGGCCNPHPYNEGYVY
# Outline: as §1
sequence,measurement,setting,value
CTCTGC,binding signal,[1],"1.71 fold enrichment (6-mer frequency, TF over GST control)"
same,binding signal,[2],"1.6 fold enrichment (6-mer frequency, TF over GST control)"
same,binding signal,[3],"1.56 fold enrichment (6-mer frequency, TF over GST control)"
same,binding signal,[4],"1.46 fold enrichment (6-mer frequency, TF over GST control)"
same,binding signal,[5],"1.58 fold enrichment (6-mer frequency, TF over GST control)"
same,binding signal,[6],"1.57 fold enrichment (6-mer frequency, TF over GST control)"
same,binding signal,[7],"1.53 fold enrichment (6-mer frequency, TF over GST control)"
same,binding signal,[8],"1.52 fold enrichment (6-mer frequency, TF over GST control)"
same,binding signal,[9],"1.4 fold enrichment (6-mer frequency, TF over GST control)"
same,binding signal,[10],"1.5 fold enrichment (6-mer frequency, TF over GST control)"
same,binding signal,[11],"1.49 fold enrichment (6-mer frequency, TF over GST control)"
same,binding signal,[12],"1.25 fold enrichment (6-mer frequency, TF over GST control)"
same,binding signal,[13],"1.55 fold enrichment (6-mer frequency, TF over GST control)"
same,binding signal,[14],"1.61 fold enrichment (6-mer frequency, TF over GST control)"
same,binding signal,[15],"1.86 fold enrichment (6-mer frequency, TF over GST control)"
same,binding signal,[16],"1.43 fold enrichment (6-mer frequency, TF over GST control)"
same,binding signal,[17],"1.56 fold enrichment (6-mer frequency, TF over GST control)"
same,binding signal,[18],"1.2 fold enrichment (6-mer frequency, TF over GST control)"
same,binding signal,[19],"1.64 fold enrichment (6-mer frequency, TF over GST control)"
